# HepG2 viability: qHTS for Inhibitors of TGF-b: Cytotox Counterscreen | HepG2 CAGA-GFP viability, ATP luminescence, 18 h | actives 0.76% (n = 410,000) | Potency, µM (series often up to 46.1 µM), for the others: at the highest dose activity change, negative = cytotoxicity, hits mostly cytotoxic
#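 HepG2 CAGA-GFP cells (1000/well, DMEM with 1% FBS) received compound, then TGF-beta at 500 pg/mL final, and were incubated 18 hours at 37 degrees C. Viability was read by CellTiter-Glo luminescence. Media-only wells were set as complete cell-killing and DMSO as no toxicity.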
# ATXN2 expr inh: Primary qHTS for Inhibitors of ATXN expression; Potency, µM (highest dose often 57 µM), for the others: at the highest dose activity change, negative = inhibition, hits mostly inhibitors; actives 0.72% (n = 360,000); HEK-293 ATXN2-luciferase reporter, luminescence, 24 h; further: on the % scale 0 is the no-effect control and ±100 the full control effect; nearly all actives have a fitted effect of over 55% in size
#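 ATXN2-luciferase reporter cells (luciferase flanked by upstream and downstream ATXN2 gene portions) were treated 24 h at 37 °C with compounds at up to 57 uM. SteadyGlo luminescence gave expression; GF-AFC fluorescence gave viability.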
# TGFb SMAD3 inh: qHTS for Inhibitors of TGF-b; Potency, µM (titrated, usually from 46.1 µM), for the others: at the highest dose activity, negative = inhibition, hits mostly inhibitors; actives 1.2% (n = 410,000); HepG2 CAGA-GFP TGF-b/SMAD3 reporter, GFP fluorescence, 18 h; TGF-beta stimulated, 500 pg/mL final; further: on the % scale 0 is the no-effect control and ±100 the full control effect; nearly all actives have a fitted effect of over 65% in size
#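 HEPG2 CAGA-GFP, 1000 cells/well; 2 h settle, 37 C; cpd via pin tool; TGF-b 500 pg/mL final; 18 h, 37 C; GFP imaging ex488/em500-530; %Activity normalised to -TGF-b and +DMSO controls; CRC fit, curve class.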
# S2 tox: Viability Counterscreen for Primary qHTS for Inhibitors of ATXN expression; S2 cells (HEK-293 line with an ATXN2-luciferase reporter) viability, CellTiter-Fluor protease fluorescence, 24 h; Potency, µM (doses to about 56.7 µM), most hits filed as cytotoxic; actives 0.49% (n = 400,000); AID 651635, 2014; further: nearly all actives have a fitted effect of over 40% in size
# HT1080NT lethal: qHTS for induction of synthetic lethality in tumor cells producing 2HG: qHTS for the HT-1080-NT fibrosarcoma cell line; HT-1080-NT fibrosarcoma viability, CellTiter-Glo ATP luminescence, 48 h; Potency, µM (highest dose often 46.1 µM), for the others: at the highest dose activity, negative = less viability, most hits filed as cytotoxic; actives 1.6% (n = 360,000);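 further: NT is the 2HG producing partner of a matched IDH1 knockdown line; 0% = DMSO-treated cells and -100% = media-only wells without cells; nearly all actives have a fitted effect of over 55% in size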
#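 Luminescent CellTiter-Glo readout after 48 hours of compound exposure at 37 degrees C defined viability of HT-1080-NT cells. Activity was normalized to DMSO wells and cell-free media wells; concentration-response curves were fitted and assigned curve classes.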
# HT1080 IDH1KD tx: qHTS for induction of synthetic lethality in tumor cells producing 2HG: qHTS for the HT-1080-IDH1KD cell line; HT-1080 IDH1 knockdown viability, ATP luminescence, 48 h; Potency, µM (titrated, usually from 46.1 µM), for inactives: at the top dose activity, negative = toxicity, actives largely listed as cytotoxic; actives 2% (n = 360,000); AID 686971, 2013;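 further: 0% = DMSO wells and -100% = cell-free medium wells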
#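 Using the IDH1-knockdown HT-1080 line run in the same batch and compound series as the NT line, viability after 48 h at 37 °C was determined by CellTiter-Glo luminescence and expressed as % activity.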
# * = called active by the depositor; i = inactive; ? = inconclusive; / = no result shown. A selection: hits, their analogues and other compounds. The true share with any hit is near 3.9%. The call rests on the fitted dose curve; in most records, active means well fitted curve in the direction sought with a large enough effect; inconclusive means small, poorly fitted or top-dose-only effect, or another doubt; inactive means no such curve, though single readings can be large; an effect the other way counts as inactive or inconclusive. Potency means the concentration at half of the fitted maximal effect.
SMILES,HepG2 viability,ATXN2 expr inh,TGFb SMAD3 inh,S2 tox,HT1080NT lethal,HT1080 IDH1KD tx
COc1cccc(-c2cnc3c(NC=O)cc(-c4ccc(O)c(OC)c4)cn23)c1,-33.0%,-67.7%,27.0%,?,?,?
Cc1cc(C)n(-c2cccc(C(=O)NCC3Cc4cccc(-c5cccnc5)c4O3)c2)n1 (stereo not given),/,/,/,i,/,/
COc1cc(CNc2ccc3[nH]c(=O)[nH]c3c2)ccc1OCc1ccc(Cl)cc1,-54.4%,4.5%,11.2µM*,?,-25.9%,-22.2%
NC(=O)c1cc([N+](=O)[O-])ccc1NCc1ccc(N)cc1,6.3%,3.55µM*,?,i,0.1%,3.4%
CC(=O)c1sc2c(c1OC(=O)c1ccc(Cl)cc1)c(=O)n(-c1ccccc1)c(=S)n2-c1ccccc1,5.3%,0.0%,0.0%,?,-18.8%,?
CNc1cc(C)c(C#N)c2nc3ccccc3n12,-3.7%,-28.8%,1.5%,/,-3.9%,-18.3%
Cc1cc(C)cc(Nc2ccc([N+](=O)[O-])nc2[N+](=O)[O-])c1,-0.3%,-8.6%,-8.9%,i,2.2%,13.6%
CCOc1ccc(/C=N/NC(=O)C(O)c2ccccc2)c(O)c1 (stereo not given),-8.2%,31.6µM*,-0.2%,i,?,11.6µM*
CCOC(=O)c1[nH]c(C)c(CCC(=O)N2CCN(c3cc(Cl)ccc3C)CC2)c1C,-26.7%,-8.0%,11.2µM*,?,/,/
C[C@]12CCC(=O)C=C1[C@@H]1C[C@@H]1[C@H]1[C@@H]3[C@@H]4C[C@@H]4[C@@]4(CCC(=O)O4)[C@@]3(C)CC[C@@H]12,/,?,/,i,/,/
Cc1cc(C)c(OCC(=O)Nc2cccc(-c3nc4ncccc4o3)c2)c(Br)c1,-2.4%,12.4%,15.3%,i,/,/
COc1ccccc1CCNC(=O)Cc1c(C)c2cc(Cl)c(O)cc2oc1=O,-4.1%,/,1.5%,/,/,/
CCN(C(=O)CSc1nc2ccccc2n1Cc1ccc(F)cc1Cl)c1ccccc1,-5.8%,0.5%,?,i,/,/
COc1cc(C(CCN2CCCC2)c2c(OC)cc(OC)c3c(C)cc(=O)oc23)cc(OC)c1OC (stereo not given),-0.5%,10.4%,2.9%,?,-7.2%,0.4%
COc1cc2c(cc1OC)C(=S)NC(C)(C)C2,-4.3%,-8.4%,-1.2%,i,10µM*,?
Cc1ccc(C2=NOC(=O)/C2=C\C=C\c2ccccc2)cc1,8.9%,?,?,?,9.2µM*,13µM*
COc1cccc(N2CCN(C(=O)c3cccn3-c3nnc(N4CCCC4)s3)CC2)c1,-17.3%,/,-22.3%,/,/,/
O=C(CNC(=O)c1cccc(F)c1)N/N=C/c1cc(Br)ccc1OC(=O)/C=C/c1ccco1,-26.2%,28.2µM*,?,i,?,?
CC(C)(C)NNC(=S)Nc1cccc(C(F)(F)F)c1,-9.5%,?,?,i,-21.9%,10.3µM*
CCOc1ccc(NC(=O)Nc2cccc(C(=O)O)c2)cc1,-55.3%,1µM*,-13.1%,i,?,?
CN(CCCc1cnc[nH]1)C(=S)NCCCN(Cc1ccc(Cl)cc1)c1ccc(Br)cn1,-90.7%,/,7.08µM*,/,/,/
COc1ccc(CC(=O)NCCc2sc(-c3ccc(Cl)cc3)nc2C)cc1OC,-20.8%,-15.6%,7.94µM*,?,/,/
CCOC(=O)c1c(C)sc2c1N(C(=O)CN(CC)CC)c1ccccc1S2,-36.3%,-10.3%,-7.0%,?,-3.5%,-2.6%
COc1ccc(-c2cc3nc(-c4ccccc4)cc(N4CCN(C(=O)c5ccsc5)CC4)n3n2)cc1,-2.4%,1.0%,-0.1%,i,-0.3%,-1.3%
CC(=O)c1c(C)[nH]c(C(=O)N2CCN(c3cc(Cl)ccc3C)CC2)c1C,-31.6%,27.1%,0.0%,i,16.4µM*,23.1µM*
COC(=O)C1=CN(c2ccc(OC)cc2OC)C(N)=C(C#N)C1c1ccccc1F (stereo not given),/,/,/,/,1.46µM*,0.731µM*

# From PubChem
